# Results as given in the supplement of paper PMC4466140.
# B1: unnamed (peptide)
# chain: ANNQGPPNLPARDKS
# B2: unnamed (peptide)
# chain: NLDRSKISLPDFDDE
# Tests used:
# Test in all cases: SPOT peptide array binding signal intensity (averaged, normalized) (arbitrary units (background-subtracted, floor 0; scale differs between SH3 domains)); higher = stronger binding of the SH3 domain to the peptide
# AgAbp1 = target: AgAbp1
# Outline: (§1)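 Detection of bound protein relied on anti-GST antibody, an HRP anti-mouse secondary and luminol, with imaging and quantification in Genespotter. The bound protein was GST-fused SH3 domains from four yeast species, incubated at 10 μg/ml overnight at 4°C in TBS-based blocking buffer on cellulose membranes carrying synthetic 15-mer peptides with cysteines replaced by serines. Binding signal is normalized, background-subtracted spot intensity averaged over replicates, in arbitrary units that differ between domains.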
# AgBbc1 = target: AgBbc1
# Outline: as §1
# AgBem1-D1 = target: AgBem1-D1
# Outline: as §1
# AgBzz1-D1 = target: AgBzz1-D1
# Outline: as §1
# AgBzz1-D2 = target: AgBzz1-D2
# Outline: as §1
# AgCyk3 = target: AgCyk3
# Outline: as §1
# AgFus1 = target: AgFus1
# Outline: as §1
# AgHof1 = target: AgHof1
# Outline: as §1
# AgHse1 = target: AgHse1
# Outline: as §1
# AgLsb1 = target: AgLsb1
# Outline: as §1
# AgLsb4 = target: AgLsb4
# Outline: as §1
# AgMyo5 = target: AgMyo5
# Outline: as §1
# AgNbp2 = target: AgNbp2
# Outline: as §1
# AgRvs167 = target: AgRvs167
# Outline: as §1
# AgSho1 = target: AgSho1
# Outline: as §1
# AgSla1-D1-D2 = target: AgSla1-D1-D2
# Outline: as §1
# AgSla1-D3 = target: AgSla1-D3
# Outline: as §1
# CaAbp1-D1 = target: CaAbp1-D1
# Outline: as §1
# CaAbp1-D2 = target: CaAbp1-D2
# Outline: as §1
# CaBbc1 = target: CaBbc1
# Outline: as §1
# CaBem1-D1 = target: CaBem1-D1
# Outline: as §1
# CaBzz1-D1 = target: CaBzz1-D1
# Outline: as §1
# CaBzz1-D2 = target: CaBzz1-D2
# Outline: as §1
# CaCyk3 = target: CaCyk3
# Outline: as §1
# CaFus1 = target: CaFus1
# Outline: as §1
# CaHof1 = target: CaHof1
# Outline: as §1
# CaHse1 = target: CaHse1
# Outline: as §1
# CaLsb1 = target: CaLsb1
# Outline: as §1
# CaLsb4 = target: CaLsb4
# Outline: as §1
# CaMyo5 = target: CaMyo5
# Outline: as §1
# CaNbp2 = target: CaNbp2
# Outline: as §1
# CaRvs167 = target: CaRvs167
# Outline: as §1
# CaRvs167-3 = target: CaRvs167-3
# Outline: as §1
# CaSho1 = target: CaSho1
# Outline: as §1
# CaSla1-D1-D2 = target: CaSla1-D1-D2
# Outline: as §1
# CaSla1-D3 = target: CaSla1-D3
# Outline: as §1
# ScAbp1 = target: ScAbp1
# Outline: as §1
# ScBbc1 = target: ScBbc1
# Outline: as §1
# ScBem1-D1 = target: ScBem1-D1
# Outline: as §1
# ScBzz1-D1 = target: ScBzz1-D1
# Outline: as §1
# ScBzz1-D2 = target: ScBzz1-D2
# Outline: as §1
# ScCyk3 = target: ScCyk3
# Outline: as §1
# ScFus1 = target: ScFus1
# Outline: as §1
# ScHof1 = target: ScHof1
# Outline: as §1
# ScHse1 = target: ScHse1
# Outline: as §1
# ScLsb1 = target: ScLsb1
# Outline: as §1
# ScLsb2 = target: ScLsb2
# Outline: as §1
# ScLsb3 = target: ScLsb3
# Outline: as §1
# ScLsb4 = target: ScLsb4
# Outline: as §1
# ScMyo3 = target: ScMyo3
# Outline: as §1
# ScMyo5 = target: ScMyo5
# Outline: as §1
# ScNbp2 = target: ScNbp2
# Outline: as §1
# ScPex13 = target: ScPex13
# Outline: as §1
# ScRvs167 = target: ScRvs167
# Outline: as §1
# ScSho1 = target: ScSho1
# Outline: as §1
# ScSla1-D1-D2 = target: ScSla1-D1-D2
# Outline: as §1
# ScSla1-D3 = target: ScSla1-D3
# Outline: as §1
# SpAbp1-D1 = target: SpAbp1-D1
# Outline: as §1
# SpBbc1 = target: SpBbc1
# Outline: as §1
# SpBzz1-D1 = target: SpBzz1-D1
# Outline: as §1
# SpBzz1-D2 = target: SpBzz1-D2
# Outline: as §1
# SpCyk3 = target: SpCyk3
# Outline: as §1
# SpHof1 = target: SpHof1
# Outline: as §1
# SpHof1-2 = target: SpHof1-2
# Outline: as §1
# SpHof1-3 = target: SpHof1-3
# Outline: as §1
# SpHse1 = target: SpHse1
# Outline: as §1
# SpLsb1 = target: SpLsb1
# Outline: as §1
# SpLsb4 = target: SpLsb4
# Outline: as §1
# SpMyo1 = target: SpMyo1
# Outline: as §1
# SpNbp2 = target: SpNbp2
# Outline: as §1
# SpPex13 = target: SpPex13
# Outline: as §1
# SpRvs167 = target: SpRvs167
# Outline: as §1
# SpSla1-D1-D2 = target: SpSla1-D1-D2
# Outline: as §1
# SpSla1-D3 = target: SpSla1-D3
# Outline: as §1
binder,measurement,setting,value
B1,SPOT peptide array binding signal intensity,AgAbp1,4.5
same,SPOT peptide array binding signal intensity,AgBbc1,0.25
same,SPOT peptide array binding signal intensity,AgBem1-D1,3.5
same,SPOT peptide array binding signal intensity,AgBzz1-D1,9.5
same,SPOT peptide array binding signal intensity,AgBzz1-D2,4
same,SPOT peptide array binding signal intensity,AgCyk3,≤ 0
same,SPOT peptide array binding signal intensity,AgFus1,≤ 0
same,SPOT peptide array binding signal intensity,AgHof1,1
same,SPOT peptide array binding signal intensity,AgHse1,≤ 0
same,SPOT peptide array binding signal intensity,AgLsb1,144
same,SPOT peptide array binding signal intensity,AgLsb4,4990
same,SPOT peptide array binding signal intensity,AgMyo5,≤ 0
same,SPOT peptide array binding signal intensity,AgNbp2,≤ 0
same,SPOT peptide array binding signal intensity,AgRvs167,274
same,SPOT peptide array binding signal intensity,AgSho1,≤ 0
same,SPOT peptide array binding signal intensity,AgSla1-D1-D2,≤ 0
same,SPOT peptide array binding signal intensity,AgSla1-D3,0.75
same,SPOT peptide array binding signal intensity,CaAbp1-D1,8
same,SPOT peptide array binding signal intensity,CaAbp1-D2,18.5
same,SPOT peptide array binding signal intensity,CaBbc1,20.5
same,SPOT peptide array binding signal intensity,CaBem1-D1,≤ 0
same,SPOT peptide array binding signal intensity,CaBzz1-D1,6.5
same,SPOT peptide array binding signal intensity,CaBzz1-D2,4.5
same,SPOT peptide array binding signal intensity,CaCyk3,≤ 0
same,SPOT peptide array binding signal intensity,CaFus1,≤ 0
same,SPOT peptide array binding signal intensity,CaHof1,≤ 0
same,SPOT peptide array binding signal intensity,CaHse1,38.8
same,SPOT peptide array binding signal intensity,CaLsb1,≤ 0
same,SPOT peptide array binding signal intensity,CaLsb4,5930
same,SPOT peptide array binding signal intensity,CaMyo5,0.5
same,SPOT peptide array binding signal intensity,CaNbp2,≤ 0
same,SPOT peptide array binding signal intensity,CaRvs167,2230
same,SPOT peptide array binding signal intensity,CaRvs167-3,3
same,SPOT peptide array binding signal intensity,CaSho1,≤ 0
same,SPOT peptide array binding signal intensity,CaSla1-D1-D2,≤ 0
same,SPOT peptide array binding signal intensity,CaSla1-D3,≤ 0
same,SPOT peptide array binding signal intensity,ScAbp1,7
same,SPOT peptide array binding signal intensity,ScBbc1,2
same,SPOT peptide array binding signal intensity,ScBem1-D1,≤ 0
same,SPOT peptide array binding signal intensity,ScBzz1-D1,5
same,SPOT peptide array binding signal intensity,ScBzz1-D2,1
same,SPOT peptide array binding signal intensity,ScCyk3,≤ 0
same,SPOT peptide array binding signal intensity,ScFus1,2
same,SPOT peptide array binding signal intensity,ScHof1,2
same,SPOT peptide array binding signal intensity,ScHse1,42.5
same,SPOT peptide array binding signal intensity,ScLsb1,645
same,SPOT peptide array binding signal intensity,ScLsb2,5
same,SPOT peptide array binding signal intensity,ScLsb3,7290
same,SPOT peptide array binding signal intensity,ScLsb4,4380
same,SPOT peptide array binding signal intensity,ScMyo3,≤ 0
same,SPOT peptide array binding signal intensity,ScMyo5,≤ 0
same,SPOT peptide array binding signal intensity,ScNbp2,≤ 0
same,SPOT peptide array binding signal intensity,ScPex13,472
same,SPOT peptide array binding signal intensity,ScRvs167,2820
same,SPOT peptide array binding signal intensity,ScSho1,≤ 0
same,SPOT peptide array binding signal intensity,ScSla1-D1-D2,≤ 0
same,SPOT peptide array binding signal intensity,ScSla1-D3,0.75
same,SPOT peptide array binding signal intensity,SpAbp1-D1,≤ 0
same,SPOT peptide array binding signal intensity,SpBbc1,≤ 0
same,SPOT peptide array binding signal intensity,SpBzz1-D1,6
same,SPOT peptide array binding signal intensity,SpBzz1-D2,≤ 0
same,SPOT peptide array binding signal intensity,SpCyk3,≤ 0
same,SPOT peptide array binding signal intensity,SpHof1,0.5
same,SPOT peptide array binding signal intensity,SpHof1-2,5.5
same,SPOT peptide array binding signal intensity,SpHof1-3,6.75
same,SPOT peptide array binding signal intensity,SpHse1,≤ 0
same,SPOT peptide array binding signal intensity,SpLsb1,91
same,SPOT peptide array binding signal intensity,SpLsb4,6520
same,SPOT peptide array binding signal intensity,SpMyo1,≤ 0
same,SPOT peptide array binding signal intensity,SpNbp2,≤ 0
same,SPOT peptide array binding signal intensity,SpPex13,≤ 0
same,SPOT peptide array binding signal intensity,SpRvs167,3210
same,SPOT peptide array binding signal intensity,SpSla1-D1-D2,≤ 0
same,SPOT peptide array binding signal intensity,SpSla1-D3,≤ 0
B2,SPOT peptide array binding signal intensity,AgAbp1,4.5
same,SPOT peptide array binding signal intensity,AgBbc1,0.75
same,SPOT peptide array binding signal intensity,AgBem1-D1,5.5
same,SPOT peptide array binding signal intensity,AgBzz1-D1,26
same,SPOT peptide array binding signal intensity,AgBzz1-D2,14
same,SPOT peptide array binding signal intensity,AgCyk3,≤ 0
same,SPOT peptide array binding signal intensity,AgFus1,42
same,SPOT peptide array binding signal intensity,AgHof1,11.5
same,SPOT peptide array binding signal intensity,AgHse1,716
same,SPOT peptide array binding signal intensity,AgLsb1,≤ 0
same,SPOT peptide array binding signal intensity,AgLsb4,18
same,SPOT peptide array binding signal intensity,AgMyo5,≤ 0
same,SPOT peptide array binding signal intensity,AgNbp2,4
same,SPOT peptide array binding signal intensity,AgRvs167,7
same,SPOT peptide array binding signal intensity,AgSho1,11.5
same,SPOT peptide array binding signal intensity,AgSla1-D1-D2,≤ 0
same,SPOT peptide array binding signal intensity,AgSla1-D3,≤ 0
same,SPOT peptide array binding signal intensity,CaAbp1-D1,33.5
same,SPOT peptide array binding signal intensity,CaAbp1-D2,26
same,SPOT peptide array binding signal intensity,CaBbc1,8
same,SPOT peptide array binding signal intensity,CaBem1-D1,4
same,SPOT peptide array binding signal intensity,CaBzz1-D1,31
same,SPOT peptide array binding signal intensity,CaBzz1-D2,2.5
same,SPOT peptide array binding signal intensity,CaCyk3,≤ 0
same,SPOT peptide array binding signal intensity,CaFus1,283
same,SPOT peptide array binding signal intensity,CaHof1,1.5
same,SPOT peptide array binding signal intensity,CaHse1,21
same,SPOT peptide array binding signal intensity,CaLsb1,≤ 0
same,SPOT peptide array binding signal intensity,CaLsb4,≤ 0
same,SPOT peptide array binding signal intensity,CaMyo5,6.25
